Results taken from PubChem BioAssay (NCATS).
Records with an inconclusive call do not appear. A number with no mark means an inactive call. Activity calls are given as the source filed them. The call rests on the fitted dose curve; in most records, active means well fitted inhibition curve with a large enough effect; inconclusive means small, poorly fitted or top-dose-only effect; inactive means no such curve, though single readings can be large or run the other way.

Biological target: Endonuclease 4 (Escherichia coli (strain K12)) (UniProt P0A6C1)
Experiment: Counterscreen for APE1 Inhibitors: qHTS Validation Assay for Inhibitors of Endonuclease IV (AID 1708)
Conditions: E. coli endonuclease IV, DNA cleavage fluorescence; series mostly up to 57.1 µM; activity change, negative = inhibition: at the top concentration
Description: Assay Provider: David M. Wilson, III, National Institute on Aging, NIH
Screening Center PI: Austin, C.P.
Screening Center: NIH Chemical Genomics Center [NCGC]
Escherichia coli endonuclease IV (Endo IV) is the key member of the AP endonuclease superfamily that catalyzes the cleavage of damaged DNA backbone immediately 5' of an AP site. E. coli EndoIV has the same functional activities as human APE1 but has no sequence or structural homology to the human protein. Herein, we utilize E. coli EndoIV to counter screen compound libraries as part of a high-throughput campaign for APE1 inhibitor identification. A concentration-response screen of the LOPAC1280 collection was performed under experimental conditions identical to those used in the APE1 screen.
Inhibition of APE1 activity was screened by utilizing double-stranded short substrate containing tetrahydrofuran (THF) abasic site labeled with rhodamine-type fluorophore (TAMRA) at the 5'-end and with non-fluorescent Black Hole Quencher-2 (BHQ-2) at the opposing 3'-end. An increase in the fluorescence intensity due to incision of the abasic site by APE1 was used to measure the enzyme activity.
Buffer: 50 mM Tris-HCl (pH 7.5) containing 50mM NaCl, 2 mM MgCl2, 1 mM DTT and 0.01% Tween-20.
Buffer in columns 3 and 4 as negative control (no enzyme).
Substrate: 50 nM final concentration of TAMRA/BHQ-2 substrate dispensed throughout the plate.
Enzyme: 2 nM E. coli EndoIV final concentration in columns 1, 2, 5-48. Column 1 is neutral (100% activity).
Control: Pintool transfer of control inhibitor NSC-13755 to column 2 of all assay plates. Two-fold, 16 pt dilution in duplicate to produce final concentrations in the 5.75 uM - 0.175 nM range.
Three uL of enzyme were dispensed to 1536-well Greiner black solid bottom plates. Compounds (23 nL) were transferred via Kalypsys pintool. The plates were incubated for 15 min at room temperature, and then 1 uL of substrate solution was added to start the reaction. The plates were immediately transferred into ViewLux High-throughput CCD imager (Perkin-Elmer) in order to measure the reaction progress in kinetic mode (three reads every 60 seconds) using 525 nm excitation and 598 nm emission fluorescence protocol. The fluorescence intensity difference between the third and the first time points was used to compute reaction progress.
On the % scale 0 is the no-effect control and ±100 the full control effect.

Row | Compound | activity change, negative = inhibition | outcome
1 | Oc1ccc(C2CNCCc3c2cc(O)c(O)c3Cl)cc1 (stereo not drawn) | 22.9% | –
2 | c1ccc([C@H]2CN3CCSC3=N2)cc1 | -9% | –
3 | CNC[C@H](O)c1cccc(O)c1 | -10.8% | –
4 | CC(=O)Oc1ccccc1C(=O)O | -8.67% | –
5 | Cc1ccc(N(CC2=NCCN2)c2cccc(O)c2)cc1 | -6.1% | –
6 | CC(C)NCC(O)COc1ccc(COCCOC(C)C)cc1 (stereo not drawn) | -0.562% | –
7 | O=c1[nH]cnc2[nH]ncc12 | -5.78% | –
8 | NC[C@H](O)c1ccc(O)c(O)c1 | 5.22% | –
9 | Cn1cnc([N+](=O)[O-])c1Sc1ncnc2nc[nH]c12 | -7.55% | –
10 | Cc1cnc(NC(=O)C2=C(O)c3ccccc3S(=O)(=O)N2C)s1 | -6.75% | –
11 | CC(C)C[C@H](NC(=O)[C@@H](O)[C@H](N)Cc1ccccc1)C(=O)O | -6.02% | –
12 | CCOC(=O)C1=C[C@]2(CC)CCCN3CCc4c(n1c1ccccc41)[C@@H]32 | -0.321% | –
13 | NC(N)=NC(=O)c1nc(Cl)c(N)nc1N | -6.27% | –
14 | Clc1cccc(Cl)c1NC1=NCCN1 | -11.2% | –
15 | Cc1oncc1C(=O)Nc1ccc(C(F)(F)F)cc1 | -8.51% | –
16 | N=c1nc(N2CCCCC2)cc(N)n1O | -12.8% | –
17 | Cc1[nH]c(=O)c(C#N)cc1-c1ccncc1 | -4.82% | –
18 | CC(C)(C)NCC(O)c1ccc(O)c(CO)c1 (stereo not drawn) | – | inactive
19 | NS(=O)(=O)c1cc2c(cc1Cl)NC=NS2(=O)=O | -4.5% | –

Row | Compound | activity change, negative = inhibition | outcome
20 | O=c1n(CCCN2CCN(c3cccc(Cl)c3)CC2)nc2ccccn12 | -5.3% | –
21 | Cc1cn[nH]c1 | -5.78% | –
22 | CCCC(CCC)C(=O)O | -6.18% | –
23 | Nc1nc2ccc(OC(F)(F)F)cc2s1 | -9.16% | –
24 | Cc1[nH]c(=O)c(C#N)cc1-c1ccc2nccn2c1 | 22.7% | –
25 | Nc1ccc(S(=O)(=O)Nc2ccnn2-c2ccccc2)cc1 | 0.161% | –
26 | NNCCc1ccccc1 | -4.1% | –
27 | CCCCNc1cc(C(=O)O)cc(S(N)(=O)=O)c1Oc1ccccc1 | 1.2% | –
28 | O=C1CCC(N2C(=O)c3ccccc3C2=O)C(=O)N1 (stereo not drawn) | -6.35% | –
29 | N[C@@H]1CONC1=O | 3.37% | –
30 | CCOC(=O)N1CCC(=C2c3ccc(Cl)cc3CCc3cccnc32)CC1 | -12.7% | –
31 | CC(C[N+](C)(C)C)OC(N)=O (stereo not drawn) | -5.06% | –
32 | Cc1ccccc1C(OCCN(C)C)c1ccccc1 (stereo not drawn) | -10.1% | –
33 | NC(=O)c1cnccn1 | -0.402% | –
34 | Nc1nc2c(ncn2COCCO)c(=O)[nH]1 | -8.27% | –
35 | NCCCC(N)(C(=O)O)C(F)F (stereo not drawn) | -8.59% | –
36 | C1COC(NC(C2CC2)C2CC2)=N1 | -2.17% | –
37 | OC(CN1CCC(Cc2ccc(F)cc2)CC1)c1ccc(Cl)cc1 (stereo not drawn) | -9.08% | –
38 | NCCc1ccc(O)c(O)c1 | 2.73% | –
